Bioassay records deposited in PubChem BioAssay by National Center for Advancing Translational Sciences (NCATS).
Sampled rows, rich in hits. Any-hit rate of the full collection: about 2.4%.
D2 ag-1: agonists of human D2 dopamine receptor. HEK293 T-REx D2 cells, calcium flux agonist mode. activation, % at 2 µM. AID 485358. 340,000 tested, 0.53% active;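 active = activation over 3 SD above normal in the single-dose calcium agonist read, cut at about 30% in these data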; also: 0% is about no effect
Target sequence (P14416 whole entry, looked up): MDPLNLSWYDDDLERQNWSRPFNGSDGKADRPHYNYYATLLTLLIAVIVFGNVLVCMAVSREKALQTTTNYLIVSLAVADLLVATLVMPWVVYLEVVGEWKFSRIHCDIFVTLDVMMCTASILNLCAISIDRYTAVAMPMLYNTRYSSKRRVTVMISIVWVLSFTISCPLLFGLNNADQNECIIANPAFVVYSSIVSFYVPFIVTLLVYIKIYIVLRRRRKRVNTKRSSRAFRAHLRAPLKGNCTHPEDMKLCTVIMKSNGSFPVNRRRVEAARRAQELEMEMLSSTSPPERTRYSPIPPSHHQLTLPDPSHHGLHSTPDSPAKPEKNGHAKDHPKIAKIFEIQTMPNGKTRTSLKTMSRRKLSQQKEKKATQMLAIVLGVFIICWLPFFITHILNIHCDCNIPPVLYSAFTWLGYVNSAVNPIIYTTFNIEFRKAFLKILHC
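Agonism is scored from calcium flux in a force-coupled, inducible HEK293 cell line expressing D2, read kinetically for 180 s after compound addition against dopamine controls.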
D2 ag-2: agonists of human D2 dopamine receptor (beta-arrestin) | P14416 | AID 624465 | DiscoveRx PathHunter D2 beta-arrestin, luminescence, 90 min; 100% = 57 uM dopamine signal | activation, % (test concentration not listed) | 360,000 tested, 0.084% active; in the data active = activation above about 40%
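Agonist mode: compounds alone added to overnight-plated D2 PathHunter cells for 90 min at 37 C, with 57 uM final dopamine (EC100) defining full response. Beta-arrestin recruitment detected by chemiluminescent reagent, read after 1 h at ambient temperature.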
D2 antag: D2 dopamine receptor (human) antagonism; inhibition, % at 10 µM; 340,000 tested, 2% active; P14416; HEK293 TREx D2 cells, calcium flux, dopamine EC80; in the data active = inhibition above about 30%; inactive = below that, where a call was filed; also: 0% is about no effect
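In this primary screen, negative modulation is detected by tracking calcium flux after an EC80 dopamine challenge in inducible HEK293 T-REx D2 cells preexposed to test compound for 180 s.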
D2 PAM-1: positive allosteric modulators of human D2 dopamine receptor | 340,000 tested, 0.34% active | HEK293 T-REx D2, calcium flux, EC20 dopamine potentiation | potentiation, % at 10 µM;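 active = potentiation over 3 SD above the plate norm, cut at about 30% in these data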; also: 0% is about no effect
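Potentiation of an EC20 dopamine calcium response is measured in a force-coupled, tetracycline-inducible Hek293 Trex D2 line. Compound-only kinetic reads over 180 s flag agonists before dopamine addition.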
D2 PAM-2: human D2 receptor positive allosteric modulation. P14416. DiscoveRx D2 beta-arrestin cells, luminescence, 90 min; 100% = 57 uM dopamine signal. potentiation, % (test concentration not listed). 360,000 tested, 0.23% active; in the data active = potentiation above about 50%
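PathHunter D2 cells, attached overnight at 37 deg C, received compound in DMSO plus dopamine at EC20 (50 nM final) for 90 min at 37 deg C. Beta-arrestin recruitment was read as luminescence after 1 h with detection reagent at ambient temperature.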
The depositor's hits bear a star.

How did CC(=O)Nc1cccc(NC(=O)C2CC(=O)N(C3CCCCC3)C2)c1 (configuration not stated) do in these assays?
D2 ag-1: -1; D2 ag-2: 0; D2 antag: 3; D2 PAM-1: -2; D2 PAM-2: 4

How did O=C(Nc1c(C(=O)Nc2cccc(C(F)(F)F)c2)oc2ccccc12)c1cc(=O)c2ccccc2o1 do in these assays?
D2 ag-1: 1; D2 PAM-1: 1

Results for O=C(COc1ccccc1Cl)Nc1ccc(N2CCN(C(=O)c3ccccc3)CC2)cc1 ?
D2 ag-1: 0; D2 ag-2: 9; D2 antag: 0; D2 PAM-1: 22; D2 PAM-2: 6

What do the screens show for `Cc1ccc(Cl)c(OCCN2CCCC(C)C2)c1` (configuration not stated)?
D2 ag-1: 3; D2 ag-2: -2; D2 antag: 53*; D2 PAM-1: -19; D2 PAM-2: -27

What do the screens show for `Fc1ccc(-n2ncc3c(Nc4cccc(Cl)c4)ncnc32)cc1`?
D2 ag-1: 0; D2 PAM-1: 3

How did COc1cccc(C#Cc2ccc3c(c2)O[C@H](CN(C)C)[C@@H](C)CN([C@@H](C)CO)S3(=O)=O)c1 do in these assays?
D2 ag-2: -8; D2 PAM-2: 3

Results for O=C(NCc1ccco1)c1ccc(Cn2c(SCc3ccccc3)nc3cccnc32)cc1 ?
D2 ag-1: 1; D2 PAM-1: -3

What do the screens show for `Cc1c(Cl)c(C(=O)Nc2nc3ccccc3n2CCN2CCCCC2)nn1C`?
D2 ag-1: -1; D2 antag: -15; D2 PAM-1: 35*

How did CC(C)OCCCNC(=O)c1ccc2c(c1)S(=O)(=O)c1ccccc1C2=O do in these assays?
D2 ag-1: 0; D2 ag-2: 1; D2 antag: 19; D2 PAM-1: 4; D2 PAM-2: 72*

How did Cc1cc2nc3s/c(=C/c4ccc(-c5ccccc5C(=O)O)o4)c(=O)n3c2cc1C do in these assays?
D2 ag-1: 70*; D2 ag-2: -7; D2 antag: 34*; D2 PAM-1: -6; D2 PAM-2: -11

What do the screens show for `Cn1c(=O)n(CCCOc2ccc(Br)cc2)c2ccccc21`?
D2 ag-1: 1; D2 ag-2: -2; D2 antag: 32*; D2 PAM-1: -19; D2 PAM-2: -27

What do the screens show for `O=C1C2CCCN2C(c2cccc(Br)c2)N1c1ccc(F)cc1` (configuration not stated)?
D2 ag-1: -1; D2 ag-2: 0; D2 antag: 38*; D2 PAM-1: -6; D2 PAM-2: -2

How did CC1CCCN(CCCNC(=O)c2cn(C)c3ccc(S(=O)(=O)N(C)C4CCCCC4)cc3c2=O)C1 (configuration not stated) do in these assays?
D2 ag-1: 0; D2 ag-2: -1; D2 antag: 37*; D2 PAM-1: -14; D2 PAM-2: -17

How did Cc1cc(Cl)ccc1NC(=S)N(CCCN1CCOCC1)Cc1cccs1 do in these assays?
D2 ag-1: 2; D2 ag-2: -5; D2 antag: -8; D2 PAM-1: 2; D2 PAM-2: -24

Results for Cn1c(CCC(N)=O)nnc1SCC(=O)Nc1ccccc1C(=O)NC1CC1 ?
D2 ag-1: 1; D2 ag-2: 4; D2 antag: 31*; D2 PAM-1: -7; D2 PAM-2: -6

Results for COc1ccc(-n2nc(-c3ccc(C)cc3)c3cnc4cc(F)c(F)cc4c32)cc1 ?
D2 ag-1: 0; D2 PAM-1: -5

Results for O=C(NCCN1CCOCC1)c1cccc(Cl)c1 ?
D2 ag-1: 2; D2 ag-2: -3; D2 antag: 33*; D2 PAM-1: -16; D2 PAM-2: -9

What do the screens show for `CCCNC(=O)C(CC)NC(=O)c1ccc(C#N)cc1` (configuration not stated)?
D2 ag-1: 1; D2 ag-2: 0; D2 antag: -4; D2 PAM-1: -2; D2 PAM-2: 0

Results for CCOC(=O)N1CCN(C(=O)c2c(O)c3cccc4c3n(c2=O)CC4)CC1 ?
D2 ag-1: 0; D2 ag-2: -5; D2 antag: 15; D2 PAM-1: 37*; D2 PAM-2: -2

How did COc1cccc(C(=O)NNC(=O)CCN2CCN(c3ccccc3)CC2)c1 do in these assays?
D2 ag-2: 11; D2 PAM-2: -12

How did CC(NC(=O)CN1C(=O)c2ccccc2C1=O)c1ccccc1 (configuration not stated) do in these assays?
D2 ag-2: -2; D2 PAM-2: -8

What do the screens show for `COc1cc(O)c(C(CCN2CCN(c3ccccc3)CC2)c2cc(OC)c(OC)c(OC)c2)c(OC)c1` (configuration not stated)?
D2 ag-1: 1; D2 ag-2: -2; D2 antag: 67*; D2 PAM-1: -23; D2 PAM-2: -24

How did Cc1ccc(C(=O)c2cnc3ccccc3c2-c2ccccc2)cc1 do in these assays?
D2 ag-1: 2; D2 ag-2: -4; D2 antag: -4; D2 PAM-1: 31*; D2 PAM-2: -7

How did CCOC(=O)C1(CC2CC2)CCN(Cc2cn(C)c3ccccc23)CC1 do in these assays?
D2 ag-1: -1; D2 ag-2: -2; D2 antag: 30*; D2 PAM-1: -13; D2 PAM-2: -11

What do the screens show for `O=C1CSc2ccc(C(=O)NCC(c3ccco3)N3CCCCC3)cc2N1` (configuration not stated)?
D2 ag-1: 0; D2 ag-2: -6; D2 antag: 36*; D2 PAM-1: -33; D2 PAM-2: -31

Results for Cc1ccc(-c2csc(N3CCN(c4cc5c(cc4Cl)nc(-c4ccncc4)n5CCN4CCCCC4)CC3)n2)cc1 ?
D2 ag-1: 0; D2 ag-2: -2; D2 antag: 4; D2 PAM-1: 5; D2 PAM-2: -12

How did CCOc1ccc2nc(NC(=O)Nc3ccccc3)sc2c1 do in these assays?
D2 ag-1: 1; D2 ag-2: -1; D2 antag: 32*; D2 PAM-1: -2; D2 PAM-2: 12

Results for CC(C)COC(=O)c1ccc2c(c1O)C(=O)c1ccccc1C2=O ?
D2 ag-1: 0; D2 ag-2: 13; D2 antag: 2; D2 PAM-1: -1; D2 PAM-2: 62*

How did CCCC(CCC)c1nc2ccncc2[nH]1 do in these assays?
D2 ag-1: 0; D2 ag-2: 3; D2 antag: -5; D2 PAM-1: 36*; D2 PAM-2: -1

What do the screens show for `O=C(NCc1ccccc1)c1ccc(-c2ccccc2F)o1`?
D2 ag-1: -2; D2 ag-2: -3; D2 antag: 24; D2 PAM-1: 32*; D2 PAM-2: -17

What do the screens show for `C=CCC1=C/C(=C\c2c(N)n3nc(CC(=O)N4CCCC4)sc3nc2=O)C=C(OC)C1=O`?
D2 ag-1: 40*; D2 ag-2: -5; D2 antag: 2; D2 PAM-1: -5; D2 PAM-2: -2
